Sampled rows, rich in hits. Any-hit rate of the full collection: about 4%.
Rv3671c protease: inhibits the M. tuberculosis serine protease Rv3671c; 320,000 tested, 0.048% active; AID 2606; P9WHR9; inhibition, % at 5.96 µM; in the data active means inhibition above about 38%;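 further: extracellular domain of Rv3671c used as enzyme; 0% = enzyme with DMSO and 100% = no enzyme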
Mtb UGM inh: inhibitors of M. tuberculosis UDP-galactopyranose mutase; P9WIQ1; purified UGM, fluorescence polarization probe displacement; inhibition, % at 10 µM; 320,000 tested, 0.06% active; in the data active means inhibition above about 10%, passing the limit was not always enough; inconclusive means no clear call, values can overlap the other calls
Mtb bLac sens: beta-lactam sensitization of Mtb H37Rv | inhibition, % at 25 µM | 330,000 tested, 0.27% active | M. tuberculosis H37Rv growth with meropenem, percent inhibition | AID 434955; call rule not given here;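 further: growth measured after seven days incubation then overnight dye step; 0% = bacteria only wells and 100% = bacteria with antibiotic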
Mtb FBA inh: Mtb fructose-bisphosphate aldolase inhibition. 360,000 tested, 2.3% active. P9WQA3. inhibition, % at 1 µM. AID 588726. purified M. tuberculosis FBA, fluorescence read-out; in the data active means inhibition above about 27%;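 further: 0% = vehicle and 100% = reference inhibitor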
GDH-TPI counter: inhibits GDH-TPI coupling enzymes, artifact for Mtb FBA screen; GDH-TPI coupled enzyme counterscreen, NADH absorbance; 360,000 tested, 1.2% active; inhibition, % at 4.8 µM; in the data active means inhibition above about 30%;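 further: 0% = DMSO wells and 100% = wells lacking the enzyme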
RecA splice inh: Mtb RecA intein splicing inhibition; AID 2221; cell-free RecA intein splicing, fluorescence; P9WHJ3; 290,000 tested, 0.75% active; inhibition, % (test concentration not listed); in the data active means inhibition above about 30%; inconclusive means no clear call, values can overlap the other calls;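 further: 0% = vehicle wells and 100% = reference inhibitor control wells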
Target sequence (P9WHJ3 whole entry, looked up, canonical isoform): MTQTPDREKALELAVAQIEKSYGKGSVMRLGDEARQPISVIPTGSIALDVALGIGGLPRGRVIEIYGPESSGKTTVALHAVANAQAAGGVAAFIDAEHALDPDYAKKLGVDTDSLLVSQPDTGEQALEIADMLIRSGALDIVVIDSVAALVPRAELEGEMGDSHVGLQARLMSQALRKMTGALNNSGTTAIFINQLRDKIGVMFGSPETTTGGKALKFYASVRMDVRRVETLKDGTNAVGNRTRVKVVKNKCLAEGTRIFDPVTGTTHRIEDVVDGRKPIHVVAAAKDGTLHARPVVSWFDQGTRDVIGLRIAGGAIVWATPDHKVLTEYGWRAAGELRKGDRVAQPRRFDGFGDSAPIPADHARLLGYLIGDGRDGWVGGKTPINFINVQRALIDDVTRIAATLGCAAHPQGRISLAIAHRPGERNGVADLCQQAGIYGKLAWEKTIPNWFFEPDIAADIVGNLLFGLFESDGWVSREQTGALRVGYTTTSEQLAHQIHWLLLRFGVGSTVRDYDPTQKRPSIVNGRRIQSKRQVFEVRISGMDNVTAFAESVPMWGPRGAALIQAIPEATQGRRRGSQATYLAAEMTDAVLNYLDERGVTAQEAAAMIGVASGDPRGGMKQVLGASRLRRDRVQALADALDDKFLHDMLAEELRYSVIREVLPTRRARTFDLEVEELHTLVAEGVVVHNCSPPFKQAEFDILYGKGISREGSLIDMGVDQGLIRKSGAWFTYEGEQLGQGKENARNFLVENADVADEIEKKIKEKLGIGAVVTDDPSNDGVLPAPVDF
* marks the source's active call; other numbers are inactive results; i = inactive; ? = inconclusive; . = not tested or not shown; + = active, no number.

SMILES	Rv3671c protease	Mtb UGM inh	Mtb bLac sens	Mtb FBA inh	GDH-TPI counter	RecA splice inh
Nc1nc2c(s1)COc1ccccc1-2	12	1	65	-2	0	-3
COc1ccc(-c2cc(C(=O)Nc3cc(C)on3)no2)cc1	-2	1	-1	.	.	8
O=C(/C=C/c1cccs1)NC(=S)Nc1ccc(C(=O)O)cc1	-9	2	24	1	74*	2
Cc1ccc2nc3c(cc(C(=O)NCCCn4ccnc4)n3C)c(=O)n2c1	3	-2	6	+	16	i
CCn1cc(/C=C(\NC(=O)c2cc(OC)c(OC)c(OC)c2)C(=O)N2CCOCC2)c2ccccc21	.	.	.	0	31*	.
Cc1c(C(=O)NCCSCc2c(F)cccc2Cl)cnn1-c1ccc(Cl)cc1	-16	2	62	2	6	17
Cc1ccccc1/C=N/Nc1nc2ccccc2[nH]1	8	0	65	189*	12	-1
O=C(Cn1cc(C(=O)c2ccco2)c2ccccc21)Nc1ccccc1	-7	10	-7	-3	34*	-1
CC1=NN(c2ccccc2)C(=O)C1(C)C	0	0	-11	-1	18	0
CC(=O)Oc1ccc2cc(-c3ccccc3)c(=O)oc2c1	-9	0	-4	158*	6	-145
CCCCCn1c(=NC(=O)c2cccnc2)c(C#N)cc2c(=O)n3cccc(C)c3nc21	6	1	-2	116*	1	-1
CCCCCN(C(=O)CCC(=O)OC(C)C(=O)Nc1cccc(C#N)c1)c1c(N)n(CCCC)c(=O)[nH]c1=O (centres undefined)	2	-3	-12	1	-4	-1
CN(/N=C/C=C/c1ccccc1)c1cc(=O)n(C)c(=O)[nH]1	-7	2	?	-5	73*	12
CC(/C=N/NC(=O)c1sc(N)nc1C)=C\c1ccccc1	6	-1	2	-4	37*	-1
CCCCn1c(C)nc2c(=O)n(C)c(=O)[nH]c21	3	3	3	2	7	-1
OCC1(CCc2ccccc2)CCN(Cc2cc(Cl)ccc2O)CC1	0	1	0	-1	-4	3
COc1cc(C2C(C#N)=C(N)Oc3n[nH]c(-c4cccs4)c32)cc(OC)c1O (centres undefined)	-8	0	-4	-9	11	11
O=C(Nc1ccc(O)cc1)/C(=C/c1ccco1)NC(=O)c1ccccc1	-4	3	-7	-4	40*	-1
COc1cc(C2/C(=C(\O)c3ccc4c(c3)OCCO4)C(=O)C(=O)N2Cc2ccco2)cc(OC)c1OC (centres undefined)	.	-3	-7	0	32*	-1
Cc1nc2nc(N)nc(OCc3ccccc3)c2nc1C	0	-2	-1	161*	7	-38
CC(O)Cc1nsc(NC(=O)c2ccc(Br)o2)n1 (centres undefined)	0	-1	-5	-1	42*	0
Cc1cc(NC(=O)c2ccccc2Oc2ccccc2)no1	-4	0	12	9	8	3
CCOC(=O)CNC(=O)CSc1nc(-c2cccc(C)c2)ns1	-3	-4	100	5	3	-1
COc1cc(C(=O)NCC2CCCO2)cc(OC)c1OC (centres undefined)	1	0	-4	2	0	4
Cc1cccc(-n2c(N)c(C(=O)NCCN3CCOCC3)c3nc4ccccc4nc32)c1	-5	0	-6	.	.	-316
SMILES	Rv3671c protease	Mtb UGM inh	Mtb bLac sens	Mtb FBA inh	GDH-TPI counter	RecA splice inh
COC(CNC(=O)c1ccc2nc(-c3ccccc3)c(-c3ccccc3)nc2c1)OC	-4	1	19	19	22	-2
CCCc1[nH]nc2c1C(/C(C)=C/c1ccccc1)C(C#N)=C(N)O2 (centres undefined)	0	2	9	-2	-3	7
CCN(CC(=O)Nc1ccc2c(c1)OCCO2)S(=O)(=O)c1ccc(C)cc1	6	0	-8	-3	4	4
CN(C)/C=N/c1sc2c(c1C#N)CC(C)(C)NC2(C)C	2	0	10	0	36*	-1
COCCCn1c(N)c(C(=O)NCc2ccco2)c2nc3ccccc3nc21	-81	-4	-9	.	.	-266
NC(=O)Cc1ccc(OCc2nn[nH]n2)cc1	.	.	.	-2	10	.
O=C(CSc1nc2ccccc2c(=O)[nH]1)Nc1ccc([N+](=O)[O-])cc1	-3	2	-7	4	38*	.
CCOC(=O)N1CCN(c2c(-c3ccc(C(C)C)cc3)c(=O)c2=O)CC1	-1	-1	1	-5	25	2
O=c1ccc2cc(O[C@@H]3O[C@@H](CO)[C@H](O)[C@@H](O)[C@@H]3O)c(O)cc2o1	7	-2	5	+	6	i
O=C(N/N=C/c1ccncc1)c1cc2c(ccc3ccccc32)o1	-15	-1	32	3	47*	-4
N#Cc1nc(-c2ccco2)oc1NCCN1CCOCC1	2	-2	-4	26	7	1
CN(C)S(=O)(=O)c1cccc(C(=O)c2nccn2C)c1	10	-1	-9	2	-4	0
CC(/C=C/c1ccccc1)=N\Nc1nc2c(c(=O)[nH]c(=O)n2C)n1CCO	-1	0	1	.	.	-2
CC(=O)Cc1nsc(NC(=O)c2oc(-c3ccccc3Cl)cc2C)n1	-28	-2	2	5	56*	1
CC(NC(=O)/C(C#N)=C/c1ccc(C(=O)O)cc1)c1ccccc1 (centres undefined)	2	0	0	-4	38*	2
N=C1C(c2nc3ccccc3s2)=C(O)CN1C1CCC(O)CC1 (centres undefined)	-13	-2	8	.	.	-1
COc1ccc(C2CC(c3ccc(C)cc3)=NN2C(=O)CCC(=O)O)cc1OC (centres undefined)	-3	-3	-3	0	5	-3
Cc1ccc(C(=O)N/C(=C\c2cccs2)c2nc3ccccc3[nH]2)cc1	-9	0	3	0	44*	1
O=C(Nc1cccc(-c2cnc3ccccc3n2)c1)c1ccccc1	1	-3	-3	0	23	-1
COc1ccc(C2Nc3ccccc3C(=O)N2c2ccc(C)cc2)cc1Cn1nc(C)c([N+](=O)[O-])c1C (centres undefined)	-1	-2	17	2	4	11
O=C(CN1CCCC1)N1CCCc2c1c(=O)oc1ccc(OCc3ccccc3)cc21	-1	3	-2	21	34*	2
N=c1ccn(O)cc1CCc1ccccc1	.	.	.	-1	-1	.
Cc1cc(=O)[nH]c(N/N=C/c2ccc(Cl)cc2Cl)n1	7	-1	0	3	5	-3
CCOC(=O)c1sc(=NC(=O)c2ccco2)n(C)c1C	-6	3	-5	1	38*	-8

Screening data as filed in PubChem.
